Data reported in PubChem BioAssay (Tox21).
Results filed as inconclusive are left out. Active and inactive are the calls of the source. Unless noted, calls come from the whole dose curve.

Columns and labels:
[1] = Nuclear factor erythroid 2-related factor 2/antioxidant responsive element (Nrf2/ARE) small molecule agonists: qHTS cell viability counter screen in human keratinocytes (AID 1919968; active = well fitted curve in the direction sought with a large enough effect in the repeat runs; an effect the other way counts as inactive or inconclusive; note: nearly all actives have a fitted effect of over 55% in size)
How it was run: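 KeratinoSens cells (HaCaT keratinocytes stably carrying an ARE-luciferase reporter) were seeded at 1,500 cells/well and rested 5 h at 37 C/5% CO2. They were then exposed to compounds in DMSO for 23 h. Viability was read by CellTiter-Fluor fluorescence after 1 h.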

[2] = Nuclear factor erythroid 2-related factor 2/antioxidant responsive element (Nrf2/ARE) small molecule agonists: luciferase reporter gene qHTS assay in human keratinocytes (AID 1919969); note: nearly all actives have a fitted effect of over 35% in size
[3] = target: Gonadotropin-releasing hormone receptor (Homo sapiens) (UniProt P30968); experiment: Human gonadotropin-releasing hormone receptor (GnRHR) small molecule agonists, calcium flux assay in GnRHR-HEK293 cells (AID 1920063); note: nearly all actives have a fitted effect of over 35% in size
How it was run: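 HEK293 cells stably expressing human GnRHR were plated 18 h at 37 °C, loaded with calcium dye 1 h at 37 °C, then given compound in agonist mode; fluorescence (Ex/Em 480/540) read kinetically for 3 min at 1 s intervals.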

[4] = p53 small molecule agonists, cell-based qHTS assay with human liver microsomes (AID 1963577)
How it was run: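 Cells carrying a p53-responsive bla reporter were rested 5 h (37 C, 5% CO2) before compound transfer. Human liver microsomes plus NADPH, 0.5 mg/mL final apiece, supplied metabolism during the 16 h 37 C exposure.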

[5] = p53 small molecule agonists, cell-based qHTS assay with rat liver microsomes (AID 1963578)
How it was run: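 Fluorescence from a beta-lactamase reporter under a p53 response element was measured after cells had been incubated 16 h at 37 C with test compound and rat liver microsomes plus NADPH (0.5 mg/mL final each).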

[6] = p53 small molecule agonists, cell-based qHTS assay with human liver microsomes: qHTS cell viability counter screen (AID 1963579); note: nearly all actives have a fitted effect of over 45% in size
How it was run: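 Seed p53RE-bla cells at 4,000 per well; incubate 5 h at 37 C; add compound, human liver microsomes and NADPH; incubate 16 h at 37 C; add CellTiter-Glo; after 30 min at room temperature, read luminescence.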

[7] = p53 small molecule agonists, cell-based qHTS assay with rat liver microsomes: qHTS cell viability counter screen (AID 1963580); note: nearly all actives have a fitted effect of over 45% in size
How it was run: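 Intracellular ATP, by CellTiter-Glo luminescence, defines viability. HCT-116 p53RE-bla cells, 4,000 per well, were compound-treated in the presence of rat liver microsomes and NADPH for 16 h at 37 C.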

[8] = p53 small molecule agonists, cell-based qHTS assay: qHTS cell viability counter screen (AID 1963581); note: nearly all actives have a fitted effect of over 45% in size
How it was run: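 p53RE-bla HCT-116 cells were exposed to compounds for 16 h at 37 C; after the beta-lactamase FRET read in the same wells, CellTiter-Glo was added and luminescence (intracellular ATP) read after 30 min at room temperature.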

[9] = p53 small molecule agonists, cell-based qHTS assay (AID 1963582; active = well fitted activation curve with a large enough effect in the signal ratio in the repeat runs, not every such curve was filed as active; the % refers to the signal ratio)
How it was run: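 p53RE-bla beta-lactamase reporter cells rested 5 h at 37 C/5% CO2, then received compounds in DMSO by pin transfer and were incubated 16 h at 37 C. LiveBLAzer B/G FRET substrate was loaded for 2 h at room temperature before fluorescence reading.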

[10] = target: 5-hydroxytryptamine receptor 2A (Homo sapiens) (UniProt P28223); experiment: 5-hydroxytryptamine receptor 2A (HTR2A) small molecule antagonists, cell-based qHTS assay (AID 1963586); note: nearly all actives have a fitted effect of over 45% in size
How it was run: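 Antagonist-mode intracellular calcium assay: DOI (4 nM) added after 5 min compound pre-incubation at room temperature to dye-loaded HTR2A-CHO cells. Fluorescence followed for 3 min, sampled every second.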

[11] = target: 5-hydroxytryptamine receptor 2A (Homo sapiens) (UniProt P28223); experiment: 5-hydroxytryptamine receptor 2A (HTR2A) small molecule agonists, cell-based qHTS assay (AID 1963587); note: nearly all actives have a fitted effect of over 30% in size
How it was run: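 Kinetic calcium-flux fluorescence (2 min, 1 sec intervals) after compound addition in agonist mode. HTR2A-CHO cells were cultured 18 h, then dye-loaded 1 h at 37 C.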

[12] = target: Muscarinic acetylcholine receptor M1 (Homo sapiens) (UniProt P11229); experiment: Cholinergic receptor muscarinic 1 (CHRM1) small molecule agonists, cell-based qHTS assay (AID 1963589); note: nearly all actives have a fitted effect of over 35% in size
How it was run: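 CHO cells stably expressing human CHRM1, seeded 18 h at 37 C/5% CO2, dye-loaded 1 h at 37 C, then given compound in agonist mode; intracellular calcium fluorescence read kinetically at 1 s intervals. Fifteen concentrations, three independent runs.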

[13] = cAMP Responsive Elements (CRE) small molecule agonists, cell-based qHTS assay (AID 1963590)
How it was run: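 CRE-bla HEK 293T cells in DMEM with 10% dialyzed FBS, NEAA, pyruvate and 25 mM HEPES were plated 18 h at 37 C/5% CO2, then exposed to compounds in DMSO for 3 h before LiveBLAzer B/G FRET substrate addition.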

[14] = target: Beta-2 adrenergic receptor (Homo sapiens) (UniProt P07550); experiment: Adrenergic beta2 receptor (ADRB2) small molecule antagonists, cell-based qHTS assay (AID 1963592); note: nearly all actives have a fitted effect of over 50% in size; note: potency is the fitted concentration of half-maximal effect
How it was run: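 Cells (CHO, stable ADRB2 overexpression) incubated 18-20hr at 37C; compounds added from DMSO; agonist mix (1nM isoproterenol, 100uM IBMX, 25uM Ro-20-1724) added; 0.5hr RT; d2-cAMP and anti-cAMP-cryptate added; 1hr RT; 665/615 nm read.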

[15] = target: Beta-2 adrenergic receptor (Homo sapiens) (UniProt P07550); experiment: Adrenergic beta2 receptor (ADRB2) small molecule agonists, cell-based qHTS assay (AID 1963593);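 note: CHO cells stably overexpressing human ADRB2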
How it was run: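 CHO cells stably over-expressing ADRB2 were plated overnight at 37C, then dosed with compounds plus a stimulation mix containing 100uM IBMX and 25uM Ro-20-1724 for 0.5hr at room temperature. cAMP was measured by HTRF competition, 1hr.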

[16] = target: D(2) dopamine receptor (Homo sapiens) (UniProt P14416); experiment: Dopamine D2 receptor (DRD2) small molecule agonists, cell-based qHTS assay (AID 1963594); note: nearly all actives have a fitted effect of over 35% in size
How it was run: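 cAMP accumulation in DRD2-HEK293 cells measured by HTRF after 1 h detection; compounds added 10 min before NKH477 (200nM […]) forskolin-analogue stimulation, 30 min at room temperature, with Ro20-1724 present at 0.1 mM final.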

[17] = target: D(2) dopamine receptor (Homo sapiens) (UniProt P14416); experiment: Dopamine D2 receptor (DRD2) small molecule antagonists, cell-based qHTS assay (AID 1963595; active = well fitted inhibition curve with a large enough effect in the signal ratio in the repeat runs, with a control signal flat; the % refers to the signal ratio)
How it was run: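 Antagonist mode in DRD2-HEK293 cells: after compound addition with 0.1 mM Ro20-1724, cells received quinpirole (12 nM) and NKH477 (200 nM) for 30 min at room temperature; HTRF cAMP read after 1 h detection.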

[18] = target: KiSS-1 receptor (Homo sapiens) (UniProt Q969F8); experiment: Human kisspeptin (KISS1R) small molecule agonists, calcium flux assay in KISS1R-HEK293 cells (AID 1920064; active = well fitted curve in the direction sought with a large enough effect in the repeat runs; an effect the other way counts as inactive or inconclusive)
How it was run: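 HEK293 cells stably expressing human KISS1R were plated 18 h at 37 °C, loaded with calcium dye for 1 h at 37 °C, then given compound by pin tool. Fluorescence (Ex/Em 480/540) was read kinetically for 3 min.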

[19] = target: Muscarinic acetylcholine receptor M1 (Homo sapiens) (UniProt P11229); experiment: Cholinergic receptor muscarinic 1 (CHRM1) small molecule antagonists, cell-based qHTS assay (AID 1963588); note: nearly all actives have a fitted effect of over 40% in size
How it was run: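 CHRM1-CHO calcium-flux assay, antagonist mode. Cells were seeded 18 h, dye-loaded 1 h at 37 C and given compound for 5 min at RT, then acetylcholine was added at 50nM. FDSS fluorescence was read 3 min; 15 concentrations, three runs.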

[20] = cAMP Responsive Elements (CRE) small molecule antagonists, cell-based qHTS assay (AID 1963591; active = well fitted inhibition curve with a large enough effect in the signal ratio in the repeat runs, not every such curve was filed as active; the % refers to the signal ratio)
How it was run: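 CRE-bla HEK293T cells were plated 18 h at 37 °C/5% CO2, pinned with compound in DMSO, then stimulated with NKH477 at 0.25 uM final for 3 h. LiveBLAzer B/G FRET substrate was added and plates incubated 2 h at room temperature.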

Measured: Potency

Chain of Muscarinic acetylcholine receptor M1 (Homo sapiens) (P11229 whole entry, looked up): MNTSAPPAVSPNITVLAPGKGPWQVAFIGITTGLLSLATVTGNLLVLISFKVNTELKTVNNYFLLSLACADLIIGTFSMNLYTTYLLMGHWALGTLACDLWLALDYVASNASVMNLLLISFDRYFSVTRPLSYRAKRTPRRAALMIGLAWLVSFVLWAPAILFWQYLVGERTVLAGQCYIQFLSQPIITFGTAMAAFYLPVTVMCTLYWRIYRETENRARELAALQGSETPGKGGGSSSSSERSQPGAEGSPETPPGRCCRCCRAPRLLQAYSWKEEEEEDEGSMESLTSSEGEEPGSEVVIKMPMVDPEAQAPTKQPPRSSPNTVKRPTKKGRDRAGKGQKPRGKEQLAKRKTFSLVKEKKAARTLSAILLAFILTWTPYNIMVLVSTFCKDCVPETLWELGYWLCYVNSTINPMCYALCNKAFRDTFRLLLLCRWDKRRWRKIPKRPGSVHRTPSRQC
Chain of D(2) dopamine receptor (Homo sapiens) (P14416 whole entry, looked up): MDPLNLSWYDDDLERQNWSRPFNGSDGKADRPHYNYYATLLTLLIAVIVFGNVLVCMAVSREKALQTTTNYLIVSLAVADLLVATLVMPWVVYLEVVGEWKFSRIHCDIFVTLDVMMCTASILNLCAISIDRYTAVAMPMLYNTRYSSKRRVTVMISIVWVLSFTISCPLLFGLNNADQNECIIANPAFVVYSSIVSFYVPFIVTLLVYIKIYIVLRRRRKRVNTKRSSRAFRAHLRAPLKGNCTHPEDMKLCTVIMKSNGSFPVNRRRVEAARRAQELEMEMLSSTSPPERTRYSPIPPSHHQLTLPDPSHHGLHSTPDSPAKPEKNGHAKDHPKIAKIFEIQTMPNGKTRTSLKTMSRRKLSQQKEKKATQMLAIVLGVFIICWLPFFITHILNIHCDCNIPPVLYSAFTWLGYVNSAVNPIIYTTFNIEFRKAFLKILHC
Chain of KiSS-1 receptor (Homo sapiens) (Q969F8 whole entry, looked up): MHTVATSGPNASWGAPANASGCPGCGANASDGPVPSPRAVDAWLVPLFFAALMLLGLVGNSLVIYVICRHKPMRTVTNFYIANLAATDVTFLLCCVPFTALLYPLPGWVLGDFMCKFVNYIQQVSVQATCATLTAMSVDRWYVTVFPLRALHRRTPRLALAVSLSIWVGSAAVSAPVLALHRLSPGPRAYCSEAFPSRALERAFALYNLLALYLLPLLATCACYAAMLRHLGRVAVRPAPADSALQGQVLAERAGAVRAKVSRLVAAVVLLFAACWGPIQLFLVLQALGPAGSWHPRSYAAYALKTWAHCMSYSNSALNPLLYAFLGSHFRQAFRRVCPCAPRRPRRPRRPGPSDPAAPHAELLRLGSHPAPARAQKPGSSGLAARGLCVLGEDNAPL
Chain of Beta-2 adrenergic receptor (Homo sapiens) (P07550 whole entry, looked up): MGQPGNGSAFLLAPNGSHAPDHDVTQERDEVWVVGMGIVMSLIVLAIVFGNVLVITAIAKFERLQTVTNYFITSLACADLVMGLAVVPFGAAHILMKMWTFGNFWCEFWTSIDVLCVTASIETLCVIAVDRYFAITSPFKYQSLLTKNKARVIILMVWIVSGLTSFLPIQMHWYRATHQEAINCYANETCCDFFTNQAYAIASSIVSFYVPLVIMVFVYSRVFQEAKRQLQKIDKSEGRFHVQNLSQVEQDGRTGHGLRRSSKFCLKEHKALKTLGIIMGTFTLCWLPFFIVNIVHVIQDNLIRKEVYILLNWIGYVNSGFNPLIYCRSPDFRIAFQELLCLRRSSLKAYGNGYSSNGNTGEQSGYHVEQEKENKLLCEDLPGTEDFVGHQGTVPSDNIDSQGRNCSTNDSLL
Chain of 5-hydroxytryptamine receptor 2A (Homo sapiens) (P28223 whole entry, looked up): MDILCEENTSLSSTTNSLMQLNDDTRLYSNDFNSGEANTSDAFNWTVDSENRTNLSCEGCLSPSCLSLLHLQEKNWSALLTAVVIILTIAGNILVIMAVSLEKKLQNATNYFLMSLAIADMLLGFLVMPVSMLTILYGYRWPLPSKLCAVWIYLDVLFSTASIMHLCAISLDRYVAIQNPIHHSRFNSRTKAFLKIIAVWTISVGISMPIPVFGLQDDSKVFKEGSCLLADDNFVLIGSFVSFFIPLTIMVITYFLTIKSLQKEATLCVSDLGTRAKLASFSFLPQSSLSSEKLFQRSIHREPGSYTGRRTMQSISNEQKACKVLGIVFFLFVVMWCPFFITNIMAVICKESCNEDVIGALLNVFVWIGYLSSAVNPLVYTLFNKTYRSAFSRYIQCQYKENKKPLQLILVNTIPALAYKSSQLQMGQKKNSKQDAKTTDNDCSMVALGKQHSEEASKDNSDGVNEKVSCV
Chain of Gonadotropin-releasing hormone receptor (Homo sapiens) (P30968 whole entry, looked up): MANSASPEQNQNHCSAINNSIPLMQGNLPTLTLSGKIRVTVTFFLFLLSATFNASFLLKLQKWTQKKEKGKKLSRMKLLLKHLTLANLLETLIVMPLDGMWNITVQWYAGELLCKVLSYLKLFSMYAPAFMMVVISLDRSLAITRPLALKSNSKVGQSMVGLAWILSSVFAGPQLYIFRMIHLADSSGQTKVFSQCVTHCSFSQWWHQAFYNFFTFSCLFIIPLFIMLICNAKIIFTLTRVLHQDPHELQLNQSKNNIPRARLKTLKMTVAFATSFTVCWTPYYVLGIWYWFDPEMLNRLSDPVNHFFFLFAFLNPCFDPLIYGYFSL

C[C@H](CN1CCCC1)C(=O)c1ccc(C(F)(F)F)cc1
inactive: [1] | [2] | [3] | [4] | [5] | [6] | [7] | [8] | [9] | [10] | [11] | [12] | [13] | [14] | [15] | [16] | [17]

CC(C)(C)c1n[nH]c(=S)n(N)c1=O
inactive: [1] | [2] | [3] | [4] | [5] | [6] | [7] | [8] | [9] | [10] | [11] | [12] | [13] | [14] | [15] | [16] | [17]

CC(=O)[C@H]1CC[C@H]2[C@@H]3C[C@H](C)C4=CC(=O)CC[C@]4(C)[C@H]3[C@@H](O)C[C@]12C
inactive: [1] | [2] | [3] | [18] | [5] | [6] | [7] | [9] | [11] | [19] | [12] | [13] | [14] | [15] | [17]

CN1[C@@H]2CC[C@H]1CC(OC(=O)C(O)c1ccccc1)C2 (stereo partly specified)
inactive: [1] | [2] | [3] | [18] | [4] | [7] | [8] | [9] | [13] | [20] | [14] | [15] | [16] | [17]

NCC(=O)CCC(=O)O
inactive: [1] | [2] | [3] | [4] | [5] | [6] | [7] | [8] | [9] | [10] | [11] | [19] | [12] | [13] | [14] | [15] | [16] | [17]

Cc1ccco1
inactive: [1] | [2] | [3] | [18] | [5] | [7] | [8] | [9] | [11] | [19] | [12] | [13] | [20] | [16] | [17]

C=CC1CO1 (stereo unspecified)
inactive: [1] | [2] | [3] | [4] | [5] | [6] | [7] | [8] | [9] | [10] | [11] | [19] | [12] | [13] | [20] | [14] | [16] | [17]

Cc1oc(=O)oc1COC(=O)[C@@H]1N2C(=O)[C@@H](NC(=O)[C@H](N)c3ccccc3)[C@H]2SC1(C)C
inactive: [1] | [2] | [3] | [4] | [5] | [6] | [7] | [8] | [9] | [10] | [11] | [19] | [12] | [13] | [20] | [14] | [16]

CCCC1CCCC(=O)O1 (stereo unspecified)
inactive: [1] | [2] | [3] | [18] | [4] | [6] | [7] | [8] | [10] | [19] | [12] | [14] | [16] | [17]

FC1(F)C(F)(F)C(F)(F)C2(F)C(F)(C1(F)F)C(F)(F)C(F)(F)C1(F)C(F)(F)C(F)(F)C(F)(F)C(F)(F)C12F (stereo unspecified)
inactive: [1] | [2] | [3] | [4] | [5] | [6] | [7] | [8] | [9] | [10] | [11] | [19] | [12] | [13] | [20] | [16] | [17]

N#CCc1ccccc1[N+](=O)[O-]
inactive: [1] | [2] | [3] | [4] | [5] | [6] | [7] | [8] | [9] | [10] | [11] | [19] | [12] | [13] | [20] | [14] | [16] | [17]

CCCCC/C=C/CC1CC(=O)OC1=O (stereo unspecified)
inactive: [1] | [2] | [3] | [4] | [5] | [6] | [7] | [8] | [9] | [10] | [11] | [19] | [12] | [13] | [20] | [14] | [16] | [17]

C=CCOc1nc(OCC=C)nc(OCC=C)n1
inactive: [1] | [2] | [3] | [4] | [5] | [6] | [7] | [8] | [9] | [10] | [11] | [19] | [20] | [14] | [15] | [16] | [17]

CC1=CCC2C(C1)C2(C)C (stereo unspecified)
inactive: [1] | [2] | [3] | [18] | [4] | [6] | [7] | [8] | [9] | [10] | [11] | [12] | [13] | [20] | [17]
active: [14] 27.3 µM
